Laboratory results from PubChem BioAssay AID2284382 (EPA ToxCast).
Inconclusive results are not listed. Calls of active or inactive are those of the source. Rule for the calls: active = hit-call score of the fitted dose curve at least 0.9, where 1 is the maximum; inconclusive = response in the unintended direction; inactive = score below 0.9.

assay: CCTE_Mundy_HCI_iCellGABA_NOG_NeuriteLength: CCTE's Neurite Outgrowth Assay in iCellGABA cells for Neurite Length, Mundy Lab
Protocol: CCTE_Mundy_HCI_iCellGABA_NOG is a multiplexed, cell-based-readout assay that uses iCell GABANeurons from FUJIFILM Cellular Dynamics, Inc. (FCDI), human GABAergic enriched neurons derived from induced pluripotent stem (iPS) cells, with measurements taken at 50.33 hours after chemical dosing in a microplate: 96-well plate.CCTE_Mundy_HCI_iCellGABA_NOG_NeuriteLength is one of four components of the CCTE_Mundy_HCI_iCellGABA_NOG assay. It measures neurite outgrowth related to neurite length using High Content Imaging of fluorescently labelled markers.Data from the assay component CCTE_Mundy_HCI_iCellGABA_NOG_NeuriteLength was analyzed at the endpoint CCTE_Mundy_HCI_iCellGABA_NOG_NeuriteLength in the positive analysis fitting direction relative to DMSO as the negative control and baseline of activity. Using a type of morphology reporter, loss-of-signal activity can be used to understand developmental effects.
Exposure starts 2 hours post-plating by adding 10 ul of the working solution to 90 ul of media in the wells for a 1/10 dilution. Forty-eight hours after chemical treatment cells are fixed by direct addition of 100 ul of warm (37C) Dulbecco's phosphate buffered saline (DPBS) fixative solution containing 8% paraformaldehyde, 8% sucrose, and 0.1% of 3 mg/ml Hoechst 33342 into each well. Primary antibodies are prepared by dilution in Immunocytochemical Staining Buffer (ISB), 10X Dulbecco's PBS, 0.1% Saponin, 5% Bovine Serum Albumin, 0.5% NaN3 (Sodium Azide) and betaIII-tubulin (rabbit anti-betaIII-tubulin, 1:800) followed by Alexa Fluor-488 secondary (1:500) to label neuronal cell bodies and neurites. A Cellomics ArrayScan VTi HCS Reader is used for automated image acquisition and analysis of neurite outgrowth.

**Q.** Which AC50 does the source give for CCN(CC)c1nc(C)cc(OP(=S)(OC)OC)n1 here?
**A.** 78.8 µM (active)

**Q.** For COP(=O)(OC)O/C(=C\Cl)c1cc(Cl)c(Cl)cc1Cl, which AC50 is on record?
**A.** 60.7 µM (active)

**Q.** For COP(=O)(OC)OC=C(Cl)Cl, which outcome is on record?
**A.** inactive

**Q.** With CCOP(=S)(OCC)SCSCC as the molecule, how does the outcome read?
**A.** inactive

**Q.** For CNC(=O)CSP(=S)(OC)OC, which outcome is on record?
**A.** inactive

**Q.** Which outcome does the source give for COP(=O)(OC)O/C(C)=C/C(=O)N(C)C here?
**A.** inactive

**Q.** For COP(=O)(OC)OC(Br)C(Cl)(Cl)Br (stereo unspecified), which AC50 is on record?
**A.** 11.6 µM (active)

**Q.** Which outcome does the source give for CCOC(=O)CC(SP(=O)(OC)OC)C(=O)OCC (stereo unspecified) here?
**A.** inactive

**Q.** Which outcome does the source give for CNC(=O)CSP(=O)(OC)OC here?
**A.** inactive

**Q.** Which outcome does the source give for CCCSP(=O)(OCC)SCCC here?
**A.** inactive

**Q.** Which outcome does the source give for CCCCSP(=O)(SCCCC)SCCCC here?
**A.** inactive

**Q.** With CCOP(=S)(Oc1cnc(C(C)(C)C)nc1)OC(C)C (stereo unspecified) as the molecule, how does the outcome read?
**A.** inactive

**Q.** For COP(=O)(OC)C(O)C(Cl)(Cl)Cl (stereo unspecified), which AC50 is on record?
**A.** 50 µM (active)

**Q.** With COP(=S)(OC)SCN1C(=O)c2ccccc2C1=O as the molecule, how does the AC50 read?
**A.** 67.2 µM (active)

**Q.** For CCOP(=S)(OCC)Oc1nc(Cl)c(Cl)cc1Cl, which AC50 is on record?
**A.** 24.3 µM (active)

**Q.** For CCCSP(=O)(OCC)Oc1ccc(Br)cc1Cl (stereo unspecified), which outcome is on record?
**A.** inactive

**Q.** Which AC50 does the source give for CCOC(=O)CC(SP(=S)(OC)OC)C(=O)OCC (stereo unspecified) here?
**A.** 78.6 µM (active)

**Q.** With CCOP(=S)(OCC)Oc1ccc2c(C)c(Cl)c(=O)oc2c1 as the molecule, how does the AC50 read?
**A.** 58 µM (active)

**Q.** For CCOP(=O)(SC(C)CC)N1CCSC1=O (stereo unspecified), which outcome is on record?
**A.** inactive

**Q.** For CCOP(=S)(OCC)SCSC(C)(C)C, which outcome is on record?
**A.** inactive

**Q.** With CCOP(=S)(OCC)OC(Cl)C(Cl)(Cl)Cl (stereo unspecified) as the molecule, how does the AC50 read?
**A.** 29.9 µM (active)
